# Experimental data as given in paper PMC5700166.
# Experiments:
# [1] = biological target: T1, GST-Nv-NF-kB (Ser allele) (Nematostella vectensis, UniProt A7UNT2 2-411); assay: protein-binding microarray (PBM); PBM: ~300 nM protein, 6 mM HEPES pH 7.8, 80 mM KCl, 0.5 mM EDTA, 0.5 mM EGTA, 6% glycerol, 35 ng/ul poly-dIdC, 1% milk, 1 h, room temperature; Ap Aiptasia and Nv Nematostella (sea anemones) / Co Capsaspora / Aq Amphimedon (sponge) / Dm Drosophila / Hu human; RHD is the Rel homology domain; high values mean tight binding; details: dsDNA, one strand shown
# T1 sequence: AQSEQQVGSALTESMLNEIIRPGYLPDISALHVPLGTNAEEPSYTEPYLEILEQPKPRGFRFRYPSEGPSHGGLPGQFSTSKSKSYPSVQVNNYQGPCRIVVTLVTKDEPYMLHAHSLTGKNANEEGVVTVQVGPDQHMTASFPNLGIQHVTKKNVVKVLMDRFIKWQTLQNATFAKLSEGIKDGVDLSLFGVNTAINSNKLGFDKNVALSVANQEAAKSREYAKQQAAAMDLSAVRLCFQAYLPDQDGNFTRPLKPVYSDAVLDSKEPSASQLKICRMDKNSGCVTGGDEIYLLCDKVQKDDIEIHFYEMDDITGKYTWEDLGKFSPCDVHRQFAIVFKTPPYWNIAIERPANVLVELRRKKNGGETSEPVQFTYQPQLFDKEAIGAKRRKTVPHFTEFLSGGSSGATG
# GST-Hu-p50 = GST-Hu-p50 (Homo sapiens, UniProt P19838 7-356); assay: as above; details: dsDNA, one strand shown
# GST-Hu-p50, sequence (P19838 7-356): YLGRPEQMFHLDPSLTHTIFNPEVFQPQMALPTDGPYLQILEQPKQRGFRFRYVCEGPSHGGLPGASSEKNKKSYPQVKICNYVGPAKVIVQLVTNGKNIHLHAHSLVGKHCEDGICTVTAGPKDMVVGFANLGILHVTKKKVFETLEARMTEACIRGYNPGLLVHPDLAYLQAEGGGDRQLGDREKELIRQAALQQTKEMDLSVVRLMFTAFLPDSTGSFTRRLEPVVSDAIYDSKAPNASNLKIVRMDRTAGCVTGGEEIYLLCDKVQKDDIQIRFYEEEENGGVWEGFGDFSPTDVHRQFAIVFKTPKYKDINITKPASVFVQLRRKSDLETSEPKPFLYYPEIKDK
Sequence,binding signal [1] [z-score],binding signal (GST-Hu-p50) [z-score]
CCGATTAACATCAGGAACTACCCTGATGTTAATCGGGTCTTGATTCGCTTGACGCTGCTG,2.02,2.58
CCGATTAACATCAAATAGCCCCCTGATGTTAATCGGGTCTTGATTCGCTTGACGCTGCTG,3.62,4.73
CCGATTAACATCAGGGAAAACCATGATGTTAATCGGGTCTTGATTCGCTTGACGCTGCTG,6.37,4.01
CCGATTAACATCATCTGGGAAAATGATGTTAATCGGGTCTTGATTCGCTTGACGCTGCTG,4.03,1.96
CCGATTAACATCAGAAAATGCCCTGATGTTAATCGGGTCTTGATTCGCTTGACGCTGCTG,1.55,2.79
CCGATTAACATCATAAAATCCCATGATGTTAATCGGGTCTTGATTCGCTTGACGCTGCTG,2.31,3.45
CCGATTAACATCAAGAGTTTCCCTGATGTTAATCGGGTCTTGATTCGCTTGACGCTGCTG,4.9,3.64
CCGATTAACATCACCTTGGGAAATGATGTTAATCGGGTCTTGATTCGCTTGACGCTGCTG,2.17,2.17
CCGATTAACATCAGGGATTTACCTGATGTTAATCGGGTCTTGATTCGCTTGACGCTGCTG,5.26,4.74
CCGATTAACATCAGGGGAAGGACTGATGTTAATCGGGTCTTGATTCGCTTGACGCTGCTG,5.04,3.89
CCGATTAACATCAAAAATCCCGATGATGTTAATCGGGTCTTGATTCGCTTGACGCTGCTG,2.85,3.62
CCGATTAACATCAAAAACTCCCATGATGTTAATCGGGTCTTGATTCGCTTGACGCTGCTG,4.52,4.38
CCGATTAACATCAGGGAAAAAACTGATGTTAATCGGGTCTTGATTCGCTTGACGCTGCTG,6.38,4.02
CCGATTAACATCAAGAATTCCCGTGATGTTAATCGGGTCTTGATTCGCTTGACGCTGCTG,5.52,4.39
CCGATTAACATCAGGGAATATTATGATGTTAATCGGGTCTTGATTCGCTTGACGCTGCTG,5.41,3.86
CCGATTAACATCACAACCCCCCCTGATGTTAATCGGGTCTTGATTCGCTTGACGCTGCTG,4.57,4.53
CCGATTAACATCAAGGGATCCCCTGATGTTAATCGGGTCTTGATTCGCTTGACGCTGCTG,6.37,5.23

Sequence,binding signal [1] [z-score],binding signal (GST-Hu-p50) [z-score]
CCGATTAACATCAAGGGAGTACCTGATGTTAATCGGGTCTTGATTCGCTTGACGCTGCTG,4.41,2.56
CCGATTAACATCAGGGGCTACCCTGATGTTAATCGGGTCTTGATTCGCTTGACGCTGCTG,2.1,3.35
CCGATTAACATCAAGAGACCCCCTGATGTTAATCGGGTCTTGATTCGCTTGACGCTGCTG,2.79,3.43
CCGATTAACATCAGGGGACGCACTGATGTTAATCGGGTCTTGATTCGCTTGACGCTGCTG,4.02,4.28
CCGATTAACATCACAAATGGGAATGATGTTAATCGGGTCTTGATTCGCTTGACGCTGCTG,1.63,1.06
CCGATTAACATCAAAGAAGCCCCTGATGTTAATCGGGTCTTGATTCGCTTGACGCTGCTG,4.95,5.02
CCGATTAACATCAACGCCCCCCCTGATGTTAATCGGGTCTTGATTCGCTTGACGCTGCTG,4.55,4.25
CCGATTAACATCAAGGAATTACCTGATGTTAATCGGGTCTTGATTCGCTTGACGCTGCTG,4.05,2.25
CCGATTAACATCAGGCACTCCCCTGATGTTAATCGGGTCTTGATTCGCTTGACGCTGCTG,2.69,3.37
CCGATTAACATCAAATATTCCCATGATGTTAATCGGGTCTTGATTCGCTTGACGCTGCTG,4.14,2.88
CCGATTAACATCACGGAACTCCCTGATGTTAATCGGGTCTTGATTCGCTTGACGCTGCTG,3.15,3.05
CCGATTAACATCAGGGGATGACCTGATGTTAATCGGGTCTTGATTCGCTTGACGCTGCTG,3.75,3.42
CCGATTAACATCAGGGAATCCACTGATGTTAATCGGGTCTTGATTCGCTTGACGCTGCTG,3.63,2.79
CCGATTAACATCAGGGACCGCCCTGATGTTAATCGGGTCTTGATTCGCTTGACGCTGCTG,1.35,3.16
CCGATTAACATCAGAAGTTTCCCTGATGTTAATCGGGTCTTGATTCGCTTGACGCTGCTG,5.14,4.43
CCGATTAACATCAGGGGTTTCACTGATGTTAATCGGGTCTTGATTCGCTTGACGCTGCTG,2.32,4.22
